Test results: PubChem BioAssay (EPA / NIEHS)
Inconclusive results are not listed. Activity calls are given as the source filed them. How the source made its calls: active means hit-call score of the fitted dose curve at least 0.9, where 1 is the maximum; inconclusive means response in the unintended direction; inactive means score below 0.9.

What follows are compounds tested on xenobiotic metabolism (CYP2C9), CYP2C9 (gene 1559) (assay: CLD_CYP2C9_6hr: CellzDirect (CLD) Gene Expression Assay for xenobiotic metabolism (CYP2C9) at 6 hours (AID 2283664)).
Procedure: CLD_6hr is a cell-based, multiplexed-readout assay that uses hepatocyte, a human liver primary cell, with measurements taken at 6 hours after chemical dosing in a 96-well plate.CLD_CYP2C9_6hr is one of 16 assay component(s) measured or calculated from the CLD_6hr assay. It is designed to make measurements of mRNA induction, a form of inducible reporter, as detected with chemiluminescence signals by Quantitative Nuclease Protection Assay (qNPA) technology.Data from the assay component CLD_CYP2C9_6hr was analyzed at the endpoint, CLD_CYP2C9_6hr, in the positive analysis fitting direction relative to DMSO as the negative control and baseline of activity. Using a type of inducible reporter, gain-of-signal activity can be used to understand changes in the reporter gene as they relate to the gene CYP2C9. Furthermore, this assay endpoint can be referred to as a primary readout. To generalize the intended target to other relatable targets, this assay endpoint is annotated to the cyp intended target family, where subfamily is xenobiotic metabolism.
Human hepatocyte cultures were treated daily for two consecutive days with fresh dosing solutions containing appropriate concentrations of the 320 ToxCast chemicals (chemical identities were blinded to CellzDirect and other ToxCast collaborators), vehicle control (0.2% DMSO), and positive control inducers as summarized in Table 1. Due to the large number of treatment groups and chemicals examined, the ToxCast chemicals were divided into two groups (spanning two independent cultures of hepatocytes from separate donor preparations (Hu778: ToxCast plates 1 and 2; Hu776: ToxCast plates 3 and 4). Each preparation of human hepatocyte cultures was treated with respective vehicle control, medium only control, set of six positive controls/reference chemicals for the five hepatic receptor pathways, and a subset of eight of the ToxCast chemicals (indoxacarb, pyrithiobac-sodium, norflurazon, cyhalofop-butyl, methomyl, thiram, acetochlor, and propiconazole). These replicate data, coupled with internal replicates designed within the blinded ToxCast chemical library, provided additional data to evaluate interindividual differences between hepatocyte preparations and their potential impact on chemical profiles.Cell morphology and integrity were evaluated using phase-contrast microscopy as an indicator of hepatocyte cell health (Tyson & Green, 1987). Cultures for each treatment group (i.e., media, vehicle [0.2% DMSO], positive control inducers [multiple concentrations], and the ToxCast chemicals [multiple concentrations]) were observed and cell morphology was assessed relative to vehicle control cultures at each harvest time point (0, 6, 24, or 48 h). […] Images were evaluated at the conclusion of the study to assess changes in cell integrity and account for the effects of chemical exposure on uncharacteristic changes in concentration-dependent gene expression profiles. The results from these determinations of apparent cytotoxicity were annotated (yes/no) alongside the corresponding qNPA data for reference.At the conclusion of each treatment period, hepatocyte cultures (96-well) were washed with 1 volume of HBSS, lysed by addition of 25 ul ArrayPlate lysis buffer (HTG, Tucson, AZ), and 70 ul/well of Denaturation Oil, denatured by incubation at 95C for 10 min, and frozen at approximately -70C until analysis by nuclease protection assay (qNPA) (Roberts et al., 2007). For qNPA analysis, cell lysates were thawed at 50C for approximately 30 min, qNPA probes were added, and samples were incubated at 95C for 10 min to begin the detection process by denaturing the target RNA, dissociating the duplexes and secondary structure hybridization. At the conclusion of the hybridization period, S1 nuclease reagent was added to each sample to digest all nonprotected nucleotides at 50C for 60-90 min. […]

| Structure (SMILES) | outcome | AC50 |
| --- | --- | --- |
| CCCN(CCC)C(=O)SCC | inactive | – |
| C#CCOC(=O)[C@@H](C)Oc1ccc(Oc2ncc(Cl)cc2F)cc1 | inactive | – |
| CCCOC(=O)NCCCN(C)C | inactive | – |
| CCCCCOC(=O)COc1cc(N2C(=O)C3=C(CCCC3)C2=O)c(F)cc1Cl | inactive | – |
| S=C(S)NCCNC(=S)S.[Mn+2].[S-]C([S-])=NCCN=C([S-])[S-].[Zn+2] | inactive | – |
| CC(C)(C)[C@@H](O)[C@@H](Cc1ccc(Cl)cc1)n1cncn1 | inactive | – |
| CCCCC(CC)CN1C(=O)C2C3C=CC(C3)C2C1=O (stereo not drawn) | inactive | – |
| COCCO | inactive | – |
| COC(=O)c1ccccc1S(=O)(=O)NC(=O)Nc1nc(OC(F)F)cc(OC(F)F)n1 | inactive | – |
| CCC(O)=C1C(=O)CC(C(=O)O)CC1=O (stereo not drawn) | inactive | – |
| CCOC(=O)C(C)Oc1ccc(Oc2cnc3cc(Cl)ccc3n2)cc1 (stereo not drawn) | inactive | – |
| N#CSCSc1nc2ccccc2s1 | – | 36.1 µM (active) |
| CCOC(=O)COc1cc(-n2ncc(C(F)(F)F)c(C)c2=O)c(F)cc1Cl | inactive | – |
| CC1(C)C(C=C(Cl)Cl)C1C(=O)OCc1cccc(Oc2ccccc2)c1 (stereo not drawn) | inactive | – |
| COC(=O)CSc1cc(N=c2sc(=O)n3n2CCCC3)c(F)cc1Cl | inactive | – |
| CC(C)(c1ccc(O)cc1)c1ccc(O)cc1 | inactive | – |
| COc1nc(C)nc(NC(=O)NS(=O)(=O)c2ccccc2OCCCl)n1 | inactive | – |
| CCCCOC(=O)[C@@H](C)Oc1ccc(Oc2ccc(C(F)(F)F)cn2)cc1 | inactive | – |
